Paper PMC4336329 (PLoS ONE, 2015)
The whole screen tested about 310,000 compounds, of which about 14,000 (4.5%) showed an effect of 50% or more. The effect is printed as a negative number. Many of the other results were omitted from the sample, so strong results are more common in it than they were.

These compounds were tested against human ether-à-go-go-related gene (hERG) potassium channel (human, UniProt Q12809) (assay: primary screen, population patch clamp on CHO cells stably expressing hERG; higher = less effect of the substance).
human ether-à-go-go-related gene (hERG) potassium channel, sequence (Q12809 whole entry, looked up): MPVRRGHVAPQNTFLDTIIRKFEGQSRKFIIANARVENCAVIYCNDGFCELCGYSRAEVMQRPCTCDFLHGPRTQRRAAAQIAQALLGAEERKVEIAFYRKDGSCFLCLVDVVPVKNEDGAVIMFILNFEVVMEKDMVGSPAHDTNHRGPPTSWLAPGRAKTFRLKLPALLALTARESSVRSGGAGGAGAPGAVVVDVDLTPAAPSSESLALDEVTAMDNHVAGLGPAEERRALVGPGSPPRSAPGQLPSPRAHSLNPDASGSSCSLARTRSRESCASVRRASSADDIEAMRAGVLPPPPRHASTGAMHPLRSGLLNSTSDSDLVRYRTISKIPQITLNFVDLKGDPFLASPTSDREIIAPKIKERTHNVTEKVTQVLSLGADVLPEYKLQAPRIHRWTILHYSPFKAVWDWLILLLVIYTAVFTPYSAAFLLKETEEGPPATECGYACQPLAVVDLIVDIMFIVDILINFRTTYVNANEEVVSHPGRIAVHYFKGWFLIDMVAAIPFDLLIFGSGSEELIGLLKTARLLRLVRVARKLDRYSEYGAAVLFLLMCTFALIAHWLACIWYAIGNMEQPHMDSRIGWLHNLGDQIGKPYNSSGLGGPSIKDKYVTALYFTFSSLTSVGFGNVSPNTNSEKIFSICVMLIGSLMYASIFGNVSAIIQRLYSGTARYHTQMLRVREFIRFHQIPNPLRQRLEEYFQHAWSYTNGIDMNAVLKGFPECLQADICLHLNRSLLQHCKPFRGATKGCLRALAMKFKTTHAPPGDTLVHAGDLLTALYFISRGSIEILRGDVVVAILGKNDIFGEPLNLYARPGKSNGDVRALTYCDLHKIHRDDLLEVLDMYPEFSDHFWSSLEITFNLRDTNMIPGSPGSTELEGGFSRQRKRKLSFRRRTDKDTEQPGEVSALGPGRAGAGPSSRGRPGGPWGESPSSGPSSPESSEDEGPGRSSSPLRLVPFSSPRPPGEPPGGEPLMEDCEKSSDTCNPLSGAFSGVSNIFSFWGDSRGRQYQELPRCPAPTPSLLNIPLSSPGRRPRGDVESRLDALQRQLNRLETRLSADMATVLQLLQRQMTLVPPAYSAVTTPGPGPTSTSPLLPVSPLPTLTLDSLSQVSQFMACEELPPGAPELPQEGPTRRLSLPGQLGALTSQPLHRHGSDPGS
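Further: peak tail current of the secondary pulse compared with the same well before compound.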

Row | Structure (SMILES) | hERG current change (%, negative = inhibition) at 10uM [%]
1 | O=C(N/C(=C/c1ccc2c(c1)OCO2)C(=O)N1CCOCC1)c1cccs1 | 9.12
2 | O=C(C1CCC(CNS(=O)(=O)c2cccc3nsnc23)CC1)N1CCN(c2ccccn2)CC1 (stereo not drawn) | -53.9
3 | COc1ccccc1-n1c(C)nnc1SCC(=O)NCc1ccccc1 | 11.5
4 | C/C(=N/NC(=O)C(O)(c1ccccc1)c1ccccc1)c1ccc([N+](=O)[O-])o1 | -71.6
5 | CCOc1ccccc1CN1CCN(CCCn2cccn2)CC1CCO (stereo not drawn) | -57.4
6 | CCN1CCCc2cc(CN(CCN3CCOCC3)C(=S)Nc3ccc(C)cc3)ccc21 | -8.41
7 | CCCc1cc(=O)[nH]c(SCC(=O)c2c(N)n(C3CC3)c(=O)[nH]c2=O)n1 | 6.85
8 | COc1ccc(-n2c(C)nc3sc4c(c3c2=O)CCCC4)cc1 | -20.3
9 | CCOc1ccc(NC(=O)CNC(=O)c2ccc([N+](=O)[O-])cc2)cc1 | -7.46
10 | CCn1c(SCc2nc3ccccc3s2)nnc1-c1cccs1 | -60
11 | CN(C)c1ccc(Sc2nnc(NC(=O)Nc3ccc(Cl)cc3Cl)s2)cc1 | 12.2
12 | O=C(O)c1ccc(NCc2nc3ccccc3n2Cc2ccccc2)cc1 | -4.61
13 | COC(=O)[C@@]1(Cc2ccc(F)cc2)[C@H]2c3cc(C(=O)N4CCCC4)n(CCO)c3C[C@H]2CN1C(=O)c1ccccc1 | -51.4
14 | COc1cc(NC(=O)c2ccccc2Cl)c(OC)cc1NC(=O)CN1CCOCC1 | -3.34
15 | COc1ccc(OC)c(NC(=O)C2CCCN(S(=O)(=O)c3ccc(-n4cnnn4)cc3)C2)c1 (stereo not drawn) | -12.5
16 | FC(F)(F)c1nc(N2CCCC2)ncc1-c1nnnn1-c1ccc(Cl)cc1 | -4.4
17 | CCOC(=O)c1[nH]c2ccc(OC)cc2c1NC(=O)CCN1CCN(Cc2ccccc2)CC1 | -57.1
18 | CCC(C)Nc1nc(-c2ccccn2)nc2ccccc12 (stereo not drawn) | -50.2
19 | Cc1cc(S(=O)(=O)N2CCCC(C)C2)ccc1-n1cnnn1 (stereo not drawn) | 5.72
20 | O=C(NCc1ccc(C(F)(F)F)cc1)C1CC(c2ccccc2[N+](=O)[O-])=NO1 (stereo not drawn) | -46.1
21 | CCOC(=O)N1CCN(CC(=O)Nc2ccc(F)cc2)CC1 | -82
22 | CC(C)Cc1cc(C(=O)N2CCN(C(c3ccccc3)c3ccccc3)CC2)no1 | 0.0803
23 | CCCc1ccc2oc(C(=O)N(C)Cc3nccs3)c(C)c2c1 | -48.3

Row | Structure (SMILES) | hERG current change (%, negative = inhibition) at 10uM [%]
24 | O=C(C1CCCN(Cc2ccc(Cl)cc2)C1)N1CCCCC1.O=C(O)C(=O)O (stereo not drawn) | -14.9
25 | CCN1CCN(Cc2cccc(Oc3ccc(Cl)cc3)c2)CC1 | -56.9
26 | Cl.Clc1cccc(Nc2nc(N3CCOCC3)nc(N3CCOCC3)n2)c1 | 16.9
27 | COc1ccc(CNC(=O)C2CCCN(c3nccc(C)n3)C2)cc1 (stereo not drawn) | -0.849
28 | CCOC(=O)N1CCC(N2Cc3cccc(C(=O)N4CCN(C5CCCCC5)CC4)c3C2=O)CC1 | -62.4
29 | O=C1CSC(=S)N1c1cccnc1 | -7.65
30 | CN1/C(=C\C=Nc2cc(S(=O)(=O)N3CCOCC3)ccc2N2CCOCC2)C(C)(C)c2ccccc21 | -71
31 | Cc1nc2cc(C(F)(F)F)ccc2n1C1CCN(Cc2nnnn2Cc2ccc3c(c2)OCO3)CC1 | -54.1
32 | COc1ccc(-n2c(SCC(=O)O)nc3sc4c(c3c2=O)CCCC4)cc1 | 20.3
33 | CC1CN(Cc2nc3c(c(=O)n(C)c(=O)n3C)n2Cc2cccc(Cl)c2)CC(C)O1 (stereo not drawn) | -14.2
34 | COc1ccc(CNCCCO)cc1OC | 4.57
35 | O=C(COC(=O)Cc1cccs1)Nc1cccc(S(=O)(=O)N2CCOCC2)c1 | 0.0981
36 | Cc1cc(C)cc(NC(=O)N2CCCC2C(=O)Nc2ccc(-n3cnnn3)c(C)c2)c1 (stereo not drawn) | -12.3
37 | C[N+]12CCC(CC1)C(C(O)(c1cccc(Cl)c1)c1cccc(Cl)c1)C2.[I-] (stereo not drawn) | 13.6
38 | COc1ccc(NC(=O)COC(=O)CNS(=O)(=O)c2ccc(F)c(F)c2F)cc1OC | 21.3
39 | Cc1ccc(NC(=O)c2cc(S(=O)(=O)c3ccccc3)ccc2Cl)cc1 | -15.4
40 | C#CCOC(=O)c1cc(Cl)c(=O)n(Cc2ccc(Cl)cc2Cl)c1 | -18.8
41 | O=c1[nH]c(=O)n(CCC2=CCCCC2)c(O)c1C=NCCCn1ccnc1 | -17.6
42 | CCN(Cc1cccs1)C(=O)c1cccc(S(=O)(=O)N2CCN(C)CC2)c1 | -14.1
43 | CCN(CC)C(=O)CCc1nnc(CCc2c[nH]c3ccccc23)o1 | 6.93
44 | COc1cccc(N=Nc2c(C)[nH]n(-c3ccccc3)c2=O)c1 | 10.1
45 | CC(C)Oc1ccccc1C1Nc2ccccc2C(=O)N1c1ccc2c(c1)OCCO2 (stereo not drawn) | 3.43
46 | COc1ccc(NC(=O)C(OC(=O)c2cnccn2)c2ccccc2)cc1Cl (stereo not drawn) | 24.7

Row | Structure (SMILES) | hERG current change (%, negative = inhibition) at 10uM [%]
47 | Cc1[nH]n(-c2ccc([N+](=O)[O-])cc2)c(=O)c1/C=N/N1CCOCC1 | 0.128
48 | Cc1ccc2c(c1)C(c1ccccc1)N(C(=O)CC(C)C)CC(=O)N2 (stereo not drawn) | -28.5
49 | Cc1ccc(CNC(=O)COC(=O)Cn2nc(C)c([N+](=O)[O-])c2C)cc1 | -16.3
50 | CN1CCN(C(=O)/C(=C\c2cccs2)NC(=O)c2cccs2)CC1 | -72.5
51 | Cc1cc(NC(=O)c2cccc(S(=O)(=O)N3c4ccccc4CC3C)c2)no1 (stereo not drawn) | -7.3
52 | C=CCOC(=O)C1=C[C@@H](c2ccc(Br)cc2)C[C@@H](OCc2ccc(CO)cc2)O1 | -14.7
53 | Cc1nn(-c2cc(Cl)ccc2Cl)c(C)c1C(=O)O | 13.2
54 | CCOC(=O)c1[nH]c2cc3c(cc2c1NC(=O)CN1CCc2ccccc2C1)OCO3 | -0.934
55 | COC(CNC(=O)c1cccc2c1C(=O)N(Cc1cccnc1)C2)OC | -15.3
56 | O=C(CNCC1CCCCC1)Nc1ccc(N2CCCCC2)cc1.O=C(O)C(=O)O | -17.3
57 | O=C(O)C(Nc1nc(C(F)(F)F)nc2ccccc12)c1ccccc1 (stereo not drawn) | 26.2
58 | CSc1cccc(CN2CCCC(C(=O)Nc3cccc(-n4cccn4)c3)C2)c1 (stereo not drawn) | -28.6
59 | Cn1cccc1CC(=O)N/N=C/c1ccc([N+](=O)[O-])cc1 | -1.88
60 | CCCC1=NN(C(=O)Cc2ccc(OC)c(OC)c2)C(O)(C(F)(F)F)C1 (stereo not drawn) | 0.733
61 | CCS(=O)(=O)NCC(c1ccco1)N1CCN(c2ccccc2F)CC1 (stereo not drawn) | -1.69
62 | COc1ccc(CN(C2CCCC2)S(=O)(=O)c2ccc(-n3cnnn3)c(OC)c2)cc1OC | -28.1
63 | COc1cc(C(C)=O)ccc1OCC(O)CN1CCN(S(=O)(=O)c2ccccc2)CC1 (stereo not drawn) | -11.5
64 | CC(C)(C)c1ccc(C(=O)NCC2CCCN2S(=O)(=O)c2ccccc2)cc1 (stereo not drawn) | -6.28
65 | CN1/C(=C\C(=O)c2cccc([N+](=O)[O-])c2)Sc2ccccc21 | 10.8
66 | O=C(NCCN1CCN(Cc2ccc([N+](=O)[O-])cc2)CC1)C(=O)Nc1ccccc1 | -64.3
67 | CC1CC(NS(=O)(=O)c2cc3c4c(c2)CCN4C(=O)CC3)CC(C)(C)C1 (stereo not drawn) | -63.1
68 | O=P(Oc1ccccc1)(Oc1ccccc1)c1ccccc1 | -21.8
69 | Cc1cc(C)cc(NC(=O)CCN2CCCC2)c1 | -15.8

Row | Structure (SMILES) | hERG current change (%, negative = inhibition) at 10uM [%]
70 | CC1(C)C(c2ccccc2)=NC(c2cccnc2)=[N+]1[O-] | 14.8
71 | Cc1cc(C)cc(OCC(=O)Nc2ccc(N3CCOCC3)cc2N2CCOCC2)c1 | -6.54
72 | CC(C)CCN1C(Nc2ccccc2)=NC[C@@H]1C | -9.63
73 | O=C(NCCc1ccccc1)C1CCN(S(=O)(=O)c2cccc3nonc23)CC1 | -10.5
74 | O=S(=O)(/N=C(/Nc1ccccc1F)c1ccccc1)c1ccccc1 | 4.57
75 | Cc1ccc(NC(=O)COC(=O)c2ccc(Cl)nc2)cc1S(=O)(=O)N1CCCCC1 | 15.2
76 | O=S(=O)(c1ccc(Cl)cc1)N1CCN(CCc2ccncc2)CC1 | -55.3
77 | COc1ccccc1-n1cnc2cc(C(=O)NC3CCCC3)ccc21 | -65.5
78 | O=C(c1ccco1)N1CCN(c2ncnc3c(-c4ccccc4)nsc23)CC1 | -14.2
79 | CCN(CC)c1ccc(S(=O)(=O)N(CC)CC)cc1NC(=O)c1cccnc1 | -72.5
80 | COc1ccc(-n2c(C)cc(C(=O)Cn3nc(C(=O)O)c4ccccc4c3=O)c2C)cc1 | -1.43
81 | O=C(Cc1ccccc1)N1CCN(C(=O)c2ccc([N+](=O)[O-])cc2)CC1 | -51
82 | CC(=O)c1cccc(CN2CCN(CCC(C)C)C(CCO)C2)c1 (stereo not drawn) | -29
83 | COc1cccc(NC(=O)CC(c2ccc(OC(C)C)cc2)c2ccccc2OC)c1 (stereo not drawn) | 1.26
84 | O=C(c1c(Cl)cccc1Cl)N1CCN(c2cccc3[nH]ccc23)CC1 | 22.3
85 | CCOC(=O)C1CCCN(S(=O)(=O)c2ccc3c(c2)NC(=O)CO3)C1 (stereo not drawn) | -1.47
86 | C[C@H](NS(=O)(=O)c1ccc(Cl)c(Cl)c1)C(=O)OCc1cc(=O)n2cc(Br)ccc2n1 | -63.4
87 | COc1ccc(/C=c2/sc3nc(-c4ccccc4)c(-c4ccccc4)n3c2=O)cc1 | -13.9
88 | CCCCCc1ccc(-c2ccc(OC)cc2)nc1 | 19.7
89 | O=C(CC1NCCc2ccccc21)Nc1ccc(Oc2ccccc2)cc1 (stereo not drawn) | -15
90 | CN(CC1CCOCC1)C(=O)c1ccc2nc(Cc3cccc(Cl)c3)oc2c1 | -69.7
